Reference: paper PMC4336329 (PLoS ONE, 2015)
In all, about 310,000 compounds went through this assay and about 14,000 (4.5%) showed an effect of 50% or more. Effects have a minus sign here. The full list was thinned out, with strong results kept by preference.

Target: human ether-à-go-go-related gene (hERG) potassium channel (human, UniProt Q12809)
Test: primary screen, population patch clamp on CHO cells stably expressing hERG; higher = less effect of the substance
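Also: peak tail current of the secondary pulse compared with the same well before compound.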

Sequence of human ether-à-go-go-related gene (hERG) potassium channel (Q12809 whole entry, looked up): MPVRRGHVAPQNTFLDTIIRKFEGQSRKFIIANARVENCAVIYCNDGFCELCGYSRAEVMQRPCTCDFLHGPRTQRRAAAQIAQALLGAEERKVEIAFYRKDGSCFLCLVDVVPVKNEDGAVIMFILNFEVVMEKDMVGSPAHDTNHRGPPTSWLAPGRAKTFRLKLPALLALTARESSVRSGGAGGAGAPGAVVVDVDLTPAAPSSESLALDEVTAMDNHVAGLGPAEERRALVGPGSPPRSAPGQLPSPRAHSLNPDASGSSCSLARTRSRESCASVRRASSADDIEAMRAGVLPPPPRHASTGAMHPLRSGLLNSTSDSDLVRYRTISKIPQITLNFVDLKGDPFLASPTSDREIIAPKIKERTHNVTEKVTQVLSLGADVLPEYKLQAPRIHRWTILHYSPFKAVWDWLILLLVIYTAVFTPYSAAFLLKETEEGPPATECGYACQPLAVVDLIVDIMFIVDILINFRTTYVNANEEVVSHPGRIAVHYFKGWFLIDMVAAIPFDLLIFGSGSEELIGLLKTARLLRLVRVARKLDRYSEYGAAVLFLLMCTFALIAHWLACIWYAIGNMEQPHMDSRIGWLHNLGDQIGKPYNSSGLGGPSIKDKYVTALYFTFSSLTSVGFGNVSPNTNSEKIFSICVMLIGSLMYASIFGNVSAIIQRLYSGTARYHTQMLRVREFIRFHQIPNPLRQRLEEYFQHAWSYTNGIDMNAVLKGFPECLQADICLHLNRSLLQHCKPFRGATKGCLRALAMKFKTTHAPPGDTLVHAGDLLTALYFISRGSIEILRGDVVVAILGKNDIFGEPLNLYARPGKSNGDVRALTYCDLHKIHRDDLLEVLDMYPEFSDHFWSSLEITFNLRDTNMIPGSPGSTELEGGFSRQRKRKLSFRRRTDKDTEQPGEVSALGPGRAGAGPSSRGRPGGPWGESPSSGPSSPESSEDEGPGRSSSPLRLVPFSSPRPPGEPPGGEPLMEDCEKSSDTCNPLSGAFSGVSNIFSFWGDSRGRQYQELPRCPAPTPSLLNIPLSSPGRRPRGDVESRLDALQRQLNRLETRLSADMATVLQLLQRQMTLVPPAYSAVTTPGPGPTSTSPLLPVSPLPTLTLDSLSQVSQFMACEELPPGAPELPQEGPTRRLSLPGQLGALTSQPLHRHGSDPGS

SMILES | hERG current change (%, negative = inhibition) at 10uM [%]
Cc1ccc(Sc2cc(C(=O)NCCCN(C)C)c3ccccc3n2)cc1 | -56.5
CNC(=S)NC1CC2CCCC(C1)N2Cc1ccc(C)cc1 (stereo not drawn) | -38.9
CCCc1nn(C)c2c(=O)[nH]c(-c3cc(S(=O)(=O)N(CCO)CCO)ccc3OCC)nc12 | 0.59
COC(=O)CSc1nnc2n(-c3ccc(OC)cc3)c(=O)c3c4c(sc3n12)CCCCC4 | -10.6
O/C(=C\c1ccc2ccccc2n1)c1ccc(O)cc1O | 4.33
COC(=O)c1ccc(NC(=S)NC2CCCCC2)cc1 | 1.13
Clc1ccc(CSc2nnc(-c3ccncc3)o2)c(Cl)c1 | 0.528
Cc1cccc2cc(/C=N/NC(=O)c3ccccc3O)c(Cl)nc12 | -2.17
CC(C)Oc1ccc(CN2CCCC(CO)(Cc3ccc(F)cc3)C2)cc1 (stereo not drawn) | -58.7
CCOC(=O)c1c(C)[nH]c(C(=O)Nc2ccc(C)c(Cl)c2)c1C | 10.8
CC(=O)Nc1c2c(nn1-c1cccc(Cl)c1)CS(=O)C2 (stereo not drawn) | -1.6
CC(C)C(=O)Nc1cccc(-c2cnc3ccccc3n2)c1 | 4.12
COc1cccc2c(N/N=C/c3ccccc3)cc(C)nc12 | -9.04
CC(C)CCN1CCN(CCCn2cccn2)CC1CCO (stereo not drawn) | -6.72
CC(=O)c1ccc(N2CCN(C(=O)c3cc(-c4ccncc4)nc4ccc(Br)cc34)CC2)cc1 | -42
COc1cc2c(C(=O)N3CCOCC3)c(CSc3ccccc3)n(C)c2cc1Br | -6.35
O=C(c1ccccc1Br)N1N=C(c2ccccc2)CC1c1ccccc1F (stereo not drawn) | 15.7
Cn1cnc(S(=O)(=O)Nc2ccccc2C(=O)NCC2CC2)c1 | 13.7
Cn1cnc([N+](=O)[O-])c1NCc1ccccc1 | 10.3
CN1CCN(CC(=O)NN(Cc2ccccc2)c2ccccc2)CC1.O=C(O)C(=O)O | -14.2
CCCn1cc(CN2CCC(n3nccc3NC(=O)c3ccc4c(c3)OCO4)CC2)c(C)n1 | -5.62
CC1CCC2(CC1)NC(=O)N(CC(=O)NCc1ccc(F)cc1)C2=O (stereo not drawn) | -21.2
COC(=O)C1=C(C)N(CCc2ccccc2)C(=O)/C1=C\c1ccco1 | -4.19

SMILES | hERG current change (%, negative = inhibition) at 10uM [%]
Cc1ccc(NS(=O)(=O)c2cccc(C(=O)NCc3ccccn3)c2)cc1 | -68.5
Cn1c(SCc2nc3ccccc3[nH]2)nnc1-c1cnccn1 | 10.2
COc1ccc(C(NC(=O)/C=C/c2ccco2)c2ccc(OC)cc2)cc1 | -13.3
CCOc1ccc(N2C(=O)C3C(c4ccc(O)cc4)NC(CCSC)(C(=O)OC)C3C2=O)cc1 (stereo not drawn) | -12.3
CCN1CCN(c2cc(C)c3cc(NC(=S)NCCN(C)C)ccc3n2)CC1 | 3.21
CC1CCCCC1NC(=O)CSc1nc2ccccc2c(=O)n1Cc1ccco1 (stereo not drawn) | 13
Cc1ccc2nsnc2c1S(=O)(=O)Nc1cccc2nsnc12 | -0.692
CC(=O)Nc1ccc(S(=O)(=O)NNC(=O)c2cccc(Cl)c2)cc1 | 8.3
Cc1ccc(Nc2nc(=O)c3cccnc3s2)c(Br)c1 | 3.27
COc1nnc(-c2ccc(C)c(S(=O)(=O)NC(C)(C)CO)c2)c2ccccc12 | -15.9
O=C(c1cccs1)N(CCN1CCCCC1)CC1CCCN(C2CCCC2)C1 (stereo not drawn) | 1.03
COc1cc(C2=NOC(C(=O)Nc3ccc4c(c3)OCO4)C2)cc(OC)c1OC (stereo not drawn) | 16.6
COc1cc(C(=O)OCC(=O)N2CCCCC2C)ccc1OCc1c(C)noc1C (stereo not drawn) | 6.3
O=C(Cn1cnc2ccccc2c1=O)NCCC(=O)Nc1ccc2c(c1)OCO2 | 16.4
CCCCn1c(N)c(N(Cc2ccccc2OC)C(=O)c2cc(=O)[nH]c3ccccc23)c(=O)[nH]c1=O | 17.1
O=c1c(C=NCCN2CCNCC2)c(-c2ccccc2)[nH]n1-c1ccc([N+](=O)[O-])cc1 | -66.4
Cc1ccnc(NC(=O)C2CCCN(c3ncnc4c3nc3n4CCCCC3)C2)c1 (stereo not drawn) | -45.6
CCN(CC)C(=O)N1CCC(NC(=O)c2ccccc2)CC1 | 12.6
Cl.O=C(CN1CCOCC1)Nc1ccc(OC(F)(F)F)cc1 | -8.1
Cc1c(C)c2ccc(OC(C)C(=O)N3CC[C@@]4(O)CCCC[C@H]4C3)cc2oc1=O (stereo partly drawn) | -11.2
O=C1CCCN1CCCNc1ncnc2sccc12 | 3.29
COCC(C)NC(=O)C(C)Oc1ccccc1 (stereo not drawn) | 12
CCc1cc2ccc(C)cc2nc1SCC(=O)N1CCN(C(=O)c2ccco2)CC1 | -56

SMILES | hERG current change (%, negative = inhibition) at 10uM [%]
CCc1nnc(NC(=O)CN2CCN(c3ccccc3F)CC2)s1.Cl | -12.9
Cc1cccc2c1N(N=O)CCC2 | -2.33
Cl.N=c1n(CCN2CCCC2)c2ccccc2n1CC(O)c1ccc(Cl)c(Cl)c1 (stereo not drawn) | -91.4
Nc1n[nH]c(N)c1N=Nc1ccc(Cl)cc1Cl | 19.1
C=CCn1c(=O)n(C(=O)OCC)c2cc(Br)ccc21 | -50.2
CCOC(=O)C1CCCCN1Cc1cn[nH]c1-c1ccc(F)cc1F (stereo not drawn) | 1.06
COc1ccc(CN2CCCC(C(=O)c3ccc4c(c3)OCO4)C2)c(F)c1 (stereo not drawn) | -64.2
Oc1cccc(-n2nnnc2SCc2ccccc2F)c1 | 7.33
Cc1cccc(C(=O)NC2CCN(CC(=O)Nc3ccccc3Cl)CC2)c1 | -49
Cc1ccc(OC(=O)c2ccc(S(=O)(=O)N(C)C)cc2)c(-n2nc3ccccc3n2)c1 | 3.83
CC(=O)Nc1ccc(SC[C@H](CC(C)C)N2CCN(CCc3ccccc3)CCC2=O)cc1 | -59.1
CCc1ccc(NC(=O)CSc2nc3ccccc3c(=O)n2CCN2CCOCC2)cc1 | -67.6
CCOc1ccc(N(CC(=O)NCc2ccccc2)S(=O)(=O)c2ccc(C)cc2)cc1 | 4.04
CCCS(=O)(=O)c1nc(S(=O)(=O)c2ccc(C)cc2)c(NCCCn2ccnc2)s1 | -29.6
CN(c1ccccc1)c1nc2ccsc2c(=O)s1 | 4.47
Cc1nn(Cc2ccccc2)c(C)c1NC(=O)Cn1nc([N+](=O)[O-])c(Cl)c1C | -10.4
Nc1nc(CN2CCN(c3ccccc3F)CC2)nc(N2CCCc3ccccc32)n1 | -11.7
COc1ccc2sc(N(CCN(C)C)C(=O)/C=C/c3cccs3)nc2c1.Cl | -33.2
CCOC(=O)C1(Cc2cccc(OC)c2)CCN(Cc2cc(OC)ccc2OC)CC1 | -67.2
COc1ccc(C(=O)NC(=S)N(CCC(C)C)c2c(N)n(Cc3ccccc3)c(=O)[nH]c2=O)cc1 | -5.8
CN(C)c1cc(-c2ccc(C#N)cc2)oc(=O)c1Cl | -50.1
c1ccc(CN2CCN(c3nc4ccccc4s3)CC2)cc1 | 11.8
COC(=O)c1ccc(CSc2nc3sc(C)c(C)c3c(=O)[nH]2)cc1 | 0.764

SMILES | hERG current change (%, negative = inhibition) at 10uM [%]
Cc1c(NC(=O)COC(=O)C2(c3ccccc3F)CCCC2)c(=O)n(-c2ccccc2)n1C | -1.01
CN(CCc1ccccn1)Cc1ccc(Cl)c(Cl)c1 | -36.3
O=C(CN1CCC(NC(=O)c2ccccc2)CC1)NCc1ccccc1F | -20.6
CCc1cccc(NC(=O)C2CCN(S(=O)(=O)c3ccc4c(c3)CC(C)N4C(C)=O)CC2)c1 (stereo not drawn) | 2.05
O=C(/C=C/c1ccc(OCCCF)cc1)N1CCOCC1 | 1.61
Cc1cccc(NC(=O)c2ccc(CN3CCN(Cc4ccccc4)CC3)cc2)c1 | -80.3
O=C(CC1C(=O)NCCN1CC1CCCCC1)NCc1cc(F)ccc1F (stereo not drawn) | 1.77
CCOc1ccc(S(=O)(=O)Nc2cccc(C(=O)N3CCN(C(C)=O)CC3)c2)cc1 | -14.9
Cc1oc(-c2ccc(Cl)cc2)nc1CN1CCC(C(=O)NCc2cccs2)CC1 | -61.5
O=C(Nc1cccc2ccccc12)/C(=C/c1cccc([N+](=O)[O-])c1)NC(=O)c1cccs1 | -67.7
Cc1ccc(S(=O)(=O)N(CC2CO2)c2cc(Cl)ccc2Cl)cc1 (stereo not drawn) | -6.93
O=c1c(Cl)c(Nc2cccc(Cl)c2)cnn1-c1nc2ccccc2s1 | -2.51
Cn1cc(-c2nnnn2-c2ccccc2)c(=O)c2ccccc21 | -8.94
Cc1nn(CC(=O)Nc2ccc(Cl)c(S(=O)(=O)N(C)C)c2)c(C)c1[N+](=O)[O-] | -61.3
CCOc1ccc(CCN2C(=O)c3ccc(C(=O)O)cc3C2=O)cc1OCC | -3.15
Cc1ccc(OCCCCNC2CCCC(C)C2C)c(C)c1.O=C(O)C(=O)O (stereo not drawn) | -56.9
O=C(NCCCN1CCOCC1)c1sc2cc(Cl)ccc2c1Cl | -69.6
Cc1ccc(-n2cc(CN3CCC(O)(c4ccccn4)CC3)c(-c3ccc(F)cc3)n2)cc1 | -56.7
O=C(NC(Cc1c[nH]c2ccccc12)c1nnc2n1CCCCC2)c1ccccc1 (stereo not drawn) | 18.7
Cc1cc(C)c(CN2CCC(n3nccc3NC(=O)CCOc3ccccc3)CC2)cc1C | -26.1
Cn1c(CCn2ccccc2=O)nc2cc(NC(=O)COc3ccccc3)ccc21 | -40.6
